Assay results from PubChem BioAssay AID489008 (National Center for Advancing Translational Sciences (NCATS), 2010).
Records with an inconclusive call do not appear. Calls of active or inactive are those of the source. Calls come from the whole dose curve; as a rule, active = well fitted inhibition curve with a large enough effect; inconclusive = small, poorly fitted or top-dose-only effect; inactive = flat fitted curve, though single readings scatter.

What follows are compounds tested against Ferritin light chain (Equus caballus) (UniProt P02791) (assay: Confirmation Assay for Identification of Novel General Anesthetics). Conditions: apoferritin 1-aminoanthracene fluorescence displacement.
Text: Anesthetic development has remained a largely empirical process. There are growing concerns about the cognitive effects of known general anesthetics and acceleration of the onset of neurodegenerative disease. The compounds' toxicity and multiple specific binding targets in the mammalian brain [4] has made them less attractive as drug leads. In this assay, a GABAergic mimetic model system, apoferritin and a profluorescent 1-aminoanthracene ligand (1-AMA), was used to construct a competitive binding assay for identification of novel general anesthetics. The assay was validated for 1-AMA using other known anesthetics, such as isoflurane (CID:3763) and propofol (CID: 4943), [6]. This particular BioAssay is a confirmation of followup compounds from primary screen AID:485281.
[1] S.L. Bianchi, T. Tran, C. Liu, S. Lin, Y. Li, J.M. Keller, R.G. Eckenhoff, and M.F. Eckenhoff, Brain and behavior changes in 12-month-old Tg2576 and nontransgenic mice exposed to anesthetics. Neurobiol Aging 29 (2008) 1002-10.
[2] Z. Xie, Y. Dong, U. Maeda, R.D. Moir, W. Xia, D.J. Culley, G. Crosby, and R.E. Tanzi, The inhalation anesthetic isoflurane induces a vicious cycle of apoptosis and amyloid beta-protein accumulation. J Neurosci 27 (2007) 1247-54.
[3] P. Honegger, and J.M. Matthieu, Selective toxicity of the general anesthetic propofol for GABAergic neurons in rat brain cell cultures. J Neurosci Res 45 (1996) 631-6.
[4] M.F. Eckenhoff, K. Chan, and R.G. Eckenhoff, Multiple specific binding targets for inhaled anesthetics in the mammalian brain. J Pharmacol Exp Ther 300 (2002) 172-9.
[5] C.A. Butts, J. Xi, G. Brannigan, A.A. Saad, S.P. Venkatachalan, R.A. Pearce, M.L. Klein, R.G. Eckenhoff, and I.J. Dmochowski, Identification of a fluorescent general anesthetic, 1-aminoanthracene. Proc Natl Acad Sci U S A 106 (2009) 6501-6.
[6] W.A. Lea, J. Xi, A. Jadhav, L. Lu, C.P. Austin, A. Simeonov, and R.G. Eckenhoff, A high-throughput approach for identification of novel general anesthetics. PLoS One 4 (2009) e7150.
Source: NIH Chemical Genomics Center [NCGC]
Assay Submitter: Roderic Eckenhoff, University of Pennsylvania
Screening Center PI: Christopher P. Austin, NIH
Probe Development: NIH Chemical Genomics Center [NCGC]
Three uL of reagents (free 1-AMA (50% saturated solution of 1-aminoanthracene
in PBS) in columns 3, 4 as negative control and 1-AMA/apoferritin mixture (10 uM horse-spleen apoferritin in 50% saturated 1-aminoanthracene in PBS) in columns 1, 2, 5-48) was dispensed into 1536-well Greiner black assay plates. Compounds (23 nL) were transferred via Kalypsys pintool equipped with 1,536-pin array (10 nL slotted pins, V&P Scientific, San Diego, CA). Titration of the positive control, propofol, were delivered via pin transfer from separate control plates to the 2nd column of each assay plate. The starting concentration of the control, dissolved in DMSO, was at 160 mM, followed by two-fold dilution points in duplicate, for a total of 16 concentrations. The plates were incubated for 10 min at room temperature, and then read on an EnVision HTS multilabel reader (Perkin-Elmer, Waltham, MA) (end point read, 3 min/plate) using Fura2 BFP excitation filter (380 nm, bandwidth 10 nm) and fluorescein emission filter (535 nm, bandwidth 25 nm) set. A LANCE/DELFIA dichroic mirror with a cutoff wavelength at 400 nm was used to maximize signal accuracy and strength. Vehicle-only plates, with DMSO being pin-transferred to the entire column 5-48 compound area, were inserted uniformly at the beginning and the end of each library in order to monitor for and record any shifts in the background. Activity was computed as the normalized fluorescence response relative to free 1-AMA and 1-AMA/apoferritin complex values. Concentration-effect relationships were derived by using curve fitting algorithms developed in-house (http://ncgc.nih.gov/pub/openhts/). […]
Note: nearly all actives have a fitted effect of over 40% in size.
Potency is the fitted concentration of half-maximal effect.

Chain of Ferritin light chain (Equus caballus) (P02791 2-175 limits assumed): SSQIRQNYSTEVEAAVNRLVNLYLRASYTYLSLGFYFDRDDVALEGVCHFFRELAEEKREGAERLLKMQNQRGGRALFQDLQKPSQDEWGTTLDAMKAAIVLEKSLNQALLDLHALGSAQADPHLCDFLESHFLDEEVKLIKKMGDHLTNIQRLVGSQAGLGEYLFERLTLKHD

Row | Compound | Potency
1 | CC(C(=O)c1cn(C)c2ccccc12)c1ccccc1 (configuration not stated) | 35.5 µM (active)
2 | Nc1ccc(Oc2cccc(Oc3ccc(N)cc3)c2)cc1 | 31.6 µM (active)
3 | O=C1C(c2ccccc2)=C(N2CC2)c2ccccc21 | 35.5 µM (active)
4 | O=C(COC(=O)Cc1ccccc1)NC12CC3CC(CC(C3)C1)C2 | 14.1 µM (active)
5 | CCN(CC)C(=O)Oc1ccc(Cl)c2ccccc12 | 31.6 µM (active)
6 | c1ccc(C2CC3CC4(CCCC4)N2O3)cc1 (configuration not stated) | 7.94 µM (active)
7 | O=C(Cn1nc(-c2ccccc2)ccc1=O)N1CCC2(CC1)OCCO2 | 15.8 µM (active)
